Activity calls are given as the source filed them.
Experiments:
[1] = test system: Human papillomavirus type 1a protein E7 (residues 44-93); assay: HPV1a E7 fragment binders on microarrays, primary screen, biochemical, small-molecule microarray, residues 44-93, 635 nm fluorescence (AID 1108); conditions: small-molecule microarray binding, fluorescence 635 nm; higher = more signal;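 further: E7 fragment applied at 1 µg/mL in TBST for 1 h at 4 C; score combines spot fluorescence with its signal to noise ratio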
[2] = modulators of HCV replicon luciferase signal, primary screen, HCV replication inhibitor project, Huh7 cells, luciferase reporter (AID 1109); conditions: 48 h, higher = more signal;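 further: huh7 hepatoma cells harbouring a luciferase neomycin HCV replicon reporter; luciferase luminescence as measure of HCV replicon replication; test concentration not given here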
[3] = biological target: Left-right determination factor 2 (Homo sapiens) (UniProt O00292); assay: LEFTY2 binders on small-molecule microarrays, primary screen, biochemical, small-molecule microarray, 635 nm fluorescence scan (AID 1110); conditions: LEFTY2 binding, higher = more signal
Left-right determination factor 2 (Homo sapiens), sequence (O00292 whole entry, looked up): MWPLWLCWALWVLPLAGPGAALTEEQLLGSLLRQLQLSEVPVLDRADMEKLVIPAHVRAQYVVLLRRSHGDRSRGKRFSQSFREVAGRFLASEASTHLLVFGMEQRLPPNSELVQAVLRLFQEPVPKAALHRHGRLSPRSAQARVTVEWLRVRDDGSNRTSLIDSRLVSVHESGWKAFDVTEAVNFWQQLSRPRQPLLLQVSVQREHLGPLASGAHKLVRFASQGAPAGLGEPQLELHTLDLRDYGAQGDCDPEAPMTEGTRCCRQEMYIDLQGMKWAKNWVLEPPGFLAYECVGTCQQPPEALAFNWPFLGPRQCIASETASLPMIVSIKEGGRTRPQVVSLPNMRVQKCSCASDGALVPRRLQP

[4] = biological target: Calmodulin-1 (Homo sapiens) (UniProt P0DP23); assay: CALM1 binders on microarrays, EGTA buffer, profiling panel, biochemical, small-molecule microarray, Cy5-labelled CALM1 (AID 1111); conditions: Cy5-CALM1 binding fluorescence, higher = more signal;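 further: labelled calmodulin applied in Tris saline Tween buffer holding calcium plus EGTA and DTT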
[5] = biological target: Calmodulin-1 (Homo sapiens) (UniProt P0DP23); assay: calcium-bound CALM1 binders on microarrays, profiling panel, artefact control for SMM control-protein annotation, biochemical, small-molecule microarray, Cy5-labelled CALM1, plus calcium (AID 1112); conditions: Cy5-CALM1 binding fluorescence, higher = more signal;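 further: score merges spot fluorescence with signal to noise from triplicate slides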
[6] = small-molecule microarray binders of probe aWnt5a, primary screen, biochemical, biotinylated probe, 635/667 nm fluorescence (AID 1113); conditions: higher = more signal;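 further: score merges 667 nm fluorescence intensity with signal-to-noise per printed feature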
[7] = small-molecule microarray binders of probe aShh, primary screen, biochemical, biotinylated probe, 635/667 nm fluorescence (AID 1114); conditions: higher = more signal;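 further: probe is biotin-labelled aShh protein from a stem cell growth factor screen; measures binding of labelled protein to compounds printed on the slide; score merges feature fluorescence at 667 nm with signal-to-noise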
[8] = small-molecule microarray binders of probe aNog, primary screen, biochemical, biotinylated probe, 635/667 nm fluorescence (AID 1115); conditions: higher = more signal;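 further: probe is biotinylated aNog protein used at 0.15 µg/mL for 1 h at 4 C; z-score combines 667 nm fluorescence of each spot with its signal to noise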
[9] = biological target: Torsin-1A-interacting protein 1 (Homo sapiens) (UniProt Q5JTV8); assay: LAP1 binders from COS7 cell lysate, primary screen, small-molecule microarray, 635/667 nm fluorescence (AID 1116); conditions: COS7-hLAP1 lysate binding, 635 nm fluorescence, higher = more signal
Torsin-1A-interacting protein 1 (Homo sapiens), sequence (Q5JTV8 whole entry, looked up): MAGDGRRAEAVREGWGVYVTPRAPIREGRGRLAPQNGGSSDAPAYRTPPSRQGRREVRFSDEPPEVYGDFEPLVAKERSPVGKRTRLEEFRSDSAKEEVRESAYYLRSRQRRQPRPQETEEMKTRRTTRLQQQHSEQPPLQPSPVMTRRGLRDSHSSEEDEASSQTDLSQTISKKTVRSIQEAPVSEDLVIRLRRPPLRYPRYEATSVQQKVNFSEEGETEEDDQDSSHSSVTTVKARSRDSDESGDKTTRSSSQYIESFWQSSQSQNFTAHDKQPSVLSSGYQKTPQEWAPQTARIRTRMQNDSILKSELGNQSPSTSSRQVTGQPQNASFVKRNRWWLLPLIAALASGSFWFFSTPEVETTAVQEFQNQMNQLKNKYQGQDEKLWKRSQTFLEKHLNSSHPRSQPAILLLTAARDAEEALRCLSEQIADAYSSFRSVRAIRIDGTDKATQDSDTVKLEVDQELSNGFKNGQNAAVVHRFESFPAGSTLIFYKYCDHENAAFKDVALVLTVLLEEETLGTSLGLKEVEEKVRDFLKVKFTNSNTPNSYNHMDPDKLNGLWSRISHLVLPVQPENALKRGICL

[10] = biological target: Alpha-bungarotoxin (Bungarus multicinctus) (UniProt P60615); assay: alpha-bungarotoxin binders on microarray, profiling panel, artefact control for SMM control protein annotation, biochemical, small-molecule microarray, Alexa647 label, 635/667 nm fluorescence (AID 1117); conditions: alpha-BTX-A647 binding fluorescence, higher = more signal
Alpha-bungarotoxin (Bungarus multicinctus), sequence (P60615 whole entry, looked up): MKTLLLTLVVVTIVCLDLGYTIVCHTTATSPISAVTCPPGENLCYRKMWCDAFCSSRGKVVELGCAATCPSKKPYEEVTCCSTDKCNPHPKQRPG

Albumin (Bos taurus) = Albumin (Bos taurus) (UniProt P02769); assay: bovine serum albumin binders on microarray, profiling panel, artefact control for SMM control protein annotation, biochemical, small-molecule microarray, Alexa647 label, 635/667 nm fluorescence (AID 1118); conditions: BSA-A647 binding, fluorescence 635 nm, higher = more signal;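 further: score merges 667 nm emission intensity and signal-to-noise per printed compound spot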
Albumin (Bos taurus), sequence (P02769 whole entry, looked up): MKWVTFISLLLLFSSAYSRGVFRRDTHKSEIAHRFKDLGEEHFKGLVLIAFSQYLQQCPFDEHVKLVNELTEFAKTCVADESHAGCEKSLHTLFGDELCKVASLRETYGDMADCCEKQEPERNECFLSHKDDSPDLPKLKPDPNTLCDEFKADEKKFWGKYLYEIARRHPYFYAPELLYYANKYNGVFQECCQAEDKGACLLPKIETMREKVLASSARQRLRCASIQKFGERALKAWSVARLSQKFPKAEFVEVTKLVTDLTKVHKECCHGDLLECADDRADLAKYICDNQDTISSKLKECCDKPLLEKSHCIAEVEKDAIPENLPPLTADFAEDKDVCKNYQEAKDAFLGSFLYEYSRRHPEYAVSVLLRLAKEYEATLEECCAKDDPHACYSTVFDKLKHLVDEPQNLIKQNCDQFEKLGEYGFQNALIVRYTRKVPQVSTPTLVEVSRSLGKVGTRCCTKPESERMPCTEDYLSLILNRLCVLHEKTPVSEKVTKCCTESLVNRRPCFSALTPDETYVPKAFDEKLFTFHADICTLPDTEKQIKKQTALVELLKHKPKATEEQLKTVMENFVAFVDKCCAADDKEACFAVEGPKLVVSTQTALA

[11] = small-molecule microarray binders of probe aXIP, primary screen, biochemical, NeuroSMM set, 635/667 nm fluorescence (AID 1119); conditions: higher = more signal, called active from +8 up or from −8 down;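 further: probe is the protein aXip251-270 applied at 1 µg/mL to compound-printed slides; binding of probe to printed compounds measured as 667 nm fluorescence plus signal to noise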
[12] = small-molecule binders of probe aNOTCH3, primary screen, biochemical, small-molecule microarray, 635/667 nm fluorescence (AID 1120); conditions: higher = more signal;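 further: probe is a biotin-tagged antibody raised against NOTCH3 rather than NOTCH3 protein; score merges spot fluorescence near 667 nm with spot signal to noise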
[13] = small-molecule binders of probe aNOTCH2, primary screen, biochemical, small-molecule microarray, 635/667 nm fluorescence (AID 1121); conditions: higher = more signal;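 further: score merges feature fluorescence read at 667 nm with its signal to noise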
[14] = biological target: Carbonic anhydrase 2 (Homo sapiens) (UniProt P00918); assay: CAII small-molecule binders, profiling panel, biochemical, small-molecule microarray, Alexa647-labelled CAII (AID 1122); conditions: CAII-A647 binding fluorescence, higher = more signal
[15] = COS7 lysate on small-molecule microarray, probe aHis, 635 nm (AID 1123); conditions: COS7 cell lysate, fluorescence, higher = more signal;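 further: z-score combines 667nm fluorescence intensity with signal-to-noise per printed compound spot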
[16] = compound binding in COS7 lysate, probe aLAP1, primary screen, cell lysate, small-molecule microarray (AID 1124); conditions: probe aLAP1, fluorescence, higher = more signal;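 further: lysate comes from COS7 cells expressing LAP1 and is applied at 0.3 µg/mL; score merges spot fluorescence near 667 nm with signal-to-noise over triplicate slides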
Sam68 (KHDRBS1) = assay: Sam68 small-molecule binders, primary screen, biochemical, small-molecule microarray, 635 nm fluorescence (AID 1125); conditions: small-molecule microarray binding, higher = more signal;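 further: score merges 667 nm channel intensity with signal to noise over triplicate slides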
[17] = test system: Chordin-like protein 2 (CHRDL2); assay: CHRDL2 small-molecule binders, primary screen, biochemical, small-molecule microarray, 635 nm fluorescence (AID 1126); conditions: small-molecule microarray binding, fluorescence 635 nm; higher = more signal;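 further: printed compound slides probed with Chrdl2 protein at 4 µg/mL for 1 h at 4 C; score merges 667 nm emission intensity with signal to noise over three replicate slides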
[18] = biological target: Concanavalin-A (Canavalia ensiformis) (UniProt P02866); assay: ConA small-molecule binders, primary screen, artefact control for SMM control protein annotation, biochemical, small-molecule microarray, Alexa647 label, 635 nm (AID 1127); conditions: ConA-A647 binding fluorescence, higher = more signal;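 further: z combines 667 nm emission intensity with signal-to-noise across three replicate slides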
Concanavalin-A (Canavalia ensiformis), sequence (P02866 whole entry, looked up): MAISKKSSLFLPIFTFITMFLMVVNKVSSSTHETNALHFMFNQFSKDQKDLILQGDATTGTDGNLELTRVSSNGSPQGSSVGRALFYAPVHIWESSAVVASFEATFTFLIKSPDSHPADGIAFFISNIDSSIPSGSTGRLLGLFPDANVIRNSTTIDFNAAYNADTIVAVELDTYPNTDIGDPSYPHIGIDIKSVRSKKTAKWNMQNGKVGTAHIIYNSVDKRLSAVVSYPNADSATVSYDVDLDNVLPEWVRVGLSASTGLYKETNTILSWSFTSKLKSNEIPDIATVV

Structure (SMILES)	composite z-score [1]	z-score [2]	composite z-score [3]	composite z-score [4]	composite z-score [5]	composite z-score [6]	composite z-score [7]	composite z-score [8]	composite z-score [9]	composite z-score [10]	composite z-score (Albumin (Bos taurus))	composite Z-score [11]	composite z-score [12]	composite z-score [13]	composite z-score [14]	composite z-score [15]	composite z-score [16]	composite z-score (Sam68 (KHDRBS1))	composite z-score [17]	composite z-score [18]
CN1C=C(C(=O)OCCS(C)(=O)=O)C(C(=O)OCCS(C)(=O)=O)=CC(CCCO)=CC1c1ccc(CN2CCCC2)cc1 (stereo not given)	1.45	-1.36	0.595	0.693	-0.551	-0.0087	0.261	0.827	0.51	0.745	0.676	0.48 (inactive)	0.405	-0.146	0.746	1.87	-0.197	1.3	0.369	0.907
COCCOC(=O)N1C(=O)[C@@]2(c3ccccc31)[C@H](C(=O)N1CCCCCCC1)[C@H]1C(=O)O[C@H](c3ccccc3)[C@H](c3ccccc3)N1[C@@H]2c1ccc(O)cc1	1.4	-1.06	1.17	2.73	1.56	1.39	1.04	2.12	5.09	3.37	0.816	4.39 (inactive)	2	0.95	0.608	3.97	2.11	1.3	1.41	1.03
Cc1ccc(S[C@]2(C(=O)NCCCN(C)C)CC(=O)N(Cc3ccccc3Cl)[C@@H]2c2ccc(CO)cc2I)cc1	-0.177	-1.55	-1.7	0.0681	0.283	-0.1	-0.0681	0.692	0.49	2.46	-0.153	0.153 (inactive)	-0.136	-0.142	0.815	0.429	0.0345	-0.406	-0.697	-0.708
COc1cc2c(cc1O)C(C1CC1)N(Cc1ccc([N+](=O)[O-])o1)CC2 (stereo not given)	1.29	-0.498	-0.423	1.82	1.21	-0.0924	-0.291	1.73	1.04	0.42	0.959	0.676 (inactive)	0.0159	-0.0826	0.717	1.42	1.03	0.835	-0.465	0.934
C=CC[C@@]1(C(=O)N(C)C)N=C(c2ccc(OCCCO)cc2)O[C@@H]1c1ccccc1	0.242	-0.624	0.191	0.401	0.621	0.233	0.246	-0.42	0.961	0.826	0.434	-0.593 (inactive)	0.315	0.182	0.644	2.59	1.01	-0.108	0.0028	0.148
C=CCNC(=O)[C@H]1[C@@H]2C(=O)O[C@@H](c3ccccc3)[C@@H](c3ccccc3)N2[C@@H](c2ccccc2OCCO)[C@]12C(=O)N(C(=O)OCCOC)c1ccccc12	1.11	-3.16	0.142	0.336	0.287	-0.124	0.0684	0.86	1.13	1.53	0.813	-0.104 (inactive)	-0.161	-0.153	0.567	1.96	0.883	1.21	0.414	1.13
CC(C)C[C@@H]1NC(=O)[C@H]2C[C@@H](C(=O)NCCCCCCNC(=O)CS)[C@@H](c3ccc(O)cc3)N2C1=O	1.4	-1.13	0.719	1.56	0.858	-0.0718	-0.0362	-0.164	1.47	-0.827	0.291	0.741 (inactive)	-0.0581	0.0018	0.665	1.73	0.0905	1.3	0.986	1.11
CCCCN1CC=CC23O[C@@H]4/C=C\CCC(C)OC(=O)C4[C@H]2C(=O)N(C(C)CO)[C@@H]3C1=O (stereo not given in full)	-1.13	0.263	-0.0716	-0.325	-1.04	-0.178	-0.2	-0.188	0.201	-0.606	-1.58	0.319 (inactive)	-0.0498	-0.0907	0.822	-0.986	0.103	-0.879	-0.0668	-0.59

Reference: PubChem BioAssay
